{
  "source": "the supplement of paper PMC6135742",
  "note": "Where a name gives a salt, the structure may show the parent alone. ± gives the standard deviation of the averaged measurements. Whole data set: some 2,600 compounds, median “MBP+ mature oligodendrocyte number relative to DMSO vehicle control” near -0.34, cut for the highest 2% near 13. For the sample, the highest values were picked, then their nearest neighbours and some compounds at random.",
  "data": [
    {"system": "jimpy (Plp1 jimpy) mouse iPSC-derived oligodendrocyte progenitor cells", "test": "MBP+ mature oligodendrocyte number relative to DMSO vehicle control (SDs above negative control mean); higher = more surviving jimpy oligodendrocytes (rescue)", "settings": "10 µM; 3 days", "procedure": "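Primary phenotypic screen of >3,000 bioactive compounds (Selleck L1700 and Sigma LO1280 libraries) at a single dose of 10 µM. Compounds were added to jimpy (Plp1 mutant) mouse iPSC-derived OPCs at the start of thyroid hormone-induced oligodendrocyte differentiation, one well per compound in 384-well plates. After 3 days cells were stained for MBP, Sox10 and DAPI and imaged with an Operetta system. MBP+ oligodendrocyte number and total cell number were expressed as the number of SDs above the mean of the DMSO negative control on the same plate (n=16 control wells per plate). Hits were defined as >=4 SD for oligodendrocytes and >=2 SD for total cells.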", "values": [
      {"smiles": "CCN(CC)CCNC(=O)c1ccc(NS(C)(=O)=O)cc1", "note": "[Sematilide monohydrochloride monohydrate]", "MBP+ mature oligodendrocyte number": -0.439},
      {"smiles": "O=C(NCc1ccccc1)c1csc(Nc2ccncn2)n1", "note": "[Thiazovivin]", "MBP+ mature oligodendrocyte number": -3.47},
      {"smiles": "CCCCNc1ncc(-c2ccc(CN3CCOCC3)cn2)c(NC2CCC(O)CC2)n1", "note": "(stereo not drawn)", "MBP+ mature oligodendrocyte number": -4.15},
      {"smiles": "O=C1c2ccccc2C(=O)c2c(NCCc3ccc(O)cc3)ccc(NCCc3ccc(O)cc3)c21", "MBP+ mature oligodendrocyte number": -4.41},
      {"smiles": "Cc1ccc(C(=O)Cn2c3c(sc2=N)CCCC3)cc1", "note": "[Pifithrin-? (PFT?)]", "MBP+ mature oligodendrocyte number": 17},
      {"smiles": "Cc1ccc(C(=O)C(C)CN2CCCCC2)cc1", "note": "(stereo not drawn) [Tolperisone HCl]", "MBP+ mature oligodendrocyte number": 5.05},
      {"smiles": "S=c1[nH]c(-c2ccccc2)cn1-c1ccccc1", "MBP+ mature oligodendrocyte number": 2.54},
      {"smiles": "CN(C)c1ccc(/C=C2/C(=O)Nc3ccccc32)cc1", "MBP+ mature oligodendrocyte number": 0.789},
      {"smiles": "O=c1cc(-c2ccccc2)oc2cc(O)cc(O)c12", "note": "[Chrysin]", "MBP+ mature oligodendrocyte number": 4.59},
      {"smiles": "CCOc1cc(N)c(Cl)cc1C(=O)NCC1CN(Cc2ccc(F)cc2)CCO1", "note": "(stereo not drawn) [Mosapride Citrate]", "MBP+ mature oligodendrocyte number": 23},
      {"smiles": "COc1cc(N)c(Cl)cc1C(=O)OCCN1CCCCC1", "MBP+ mature oligodendrocyte number": -3.81},
      {"smiles": "CCN(CC)CCNC(=O)c1cc(Cl)c(N)cc1OC", "note": "[Metoclopramide hydrochloride]", "MBP+ mature oligodendrocyte number": 0.304},
      {"smiles": "C[C@H]1O[C@@H](Oc2c(-c3cc(O)c(O)c(O)c3)oc3cc(O)cc(O)c3c2=O)[C@@H](O)[C@@H](O)[C@@H]1O", "note": "[Myricitrin]", "MBP+ mature oligodendrocyte number": 0.507},
      {"smiles": "Nc1ccc(-c2ccc3ccccc3n2)cc1", "note": "[BF-170 hydrochloride]", "MBP+ mature oligodendrocyte number": 0.146},
      {"smiles": "O=C(/C=C/c1ccc(O)c(O)c1)c1ccc(O)cc1O", "note": "[Butein]", "MBP+ mature oligodendrocyte number": -4.58},
      {"smiles": "O=C(Cc1ccc(-c2ccc(OCCN3CCOCC3)cc2)cn1)NCc1ccccc1", "MBP+ mature oligodendrocyte number": -5.77},
      {"smiles": "CCCCOc1ccc(OCCCN2CCOCC2)cc1", "note": "[Pramoxine HCl]", "MBP+ mature oligodendrocyte number": 14.3},
      {"smiles": "CCCCOc1ccc(C(=O)CCN2CCCCC2)cc1", "note": "[Dyclonine HCl]", "MBP+ mature oligodendrocyte number": -1.91},
      {"smiles": "CC[C@@H]1C(=O)N(C)c2cnc(Nc3ccc(C(=O)N[C@H]4CC[C@H](N5CCN(CC6CC6)CC5)CC4)cc3OC)nc2N1C(C)C", "note": "[Volasertib (BI 6727)]", "MBP+ mature oligodendrocyte number": "< -4.81"},
      {"smiles": "COCCCOc1ccnc(C[S+]([O-])c2nc3ccccc3[nH]2)c1C", "note": "(stereo not drawn) [Rabeprazole sodium]", "MBP+ mature oligodendrocyte number": 1.61},
      {"smiles": "Cc1c(OCC(F)(F)F)ccnc1C[S+]([O-])c1nc2ccccc2[nH]1", "note": "(stereo not drawn) [Lansoprazole]", "MBP+ mature oligodendrocyte number": "7.5 ± 4.5"},
      {"smiles": "Cc1c(OCC(F)(F)F)ccnc1C[S@@+]([O-])c1nc2ccccc2[nH]1", "note": "[Dexlansoprazole]", "MBP+ mature oligodendrocyte number": 17.2},
      {"smiles": "O=C(NCCCNc1nc(Nc2cccc(NC(=O)N3CCCC3)c2)ncc1I)c1cccs1", "MBP+ mature oligodendrocyte number": -6.61},
      {"smiles": "NCCCCC(=O)O", "note": "[5-Aminovaleric acid hydrochloride]", "MBP+ mature oligodendrocyte number": -1.14},
      {"smiles": "O=C(/C=C/c1ccccc1)NC(NC(=S)Nc1cccc2cccnc12)C(Cl)(Cl)Cl", "note": "(stereo not drawn) [Salubrinal]", "MBP+ mature oligodendrocyte number": 19},
      {"smiles": "O=C(Nc1cccc2cccnc12)c1ccc(N2C(=O)[C@@H]3[C@H](C2=O)[C@@H]2C=C[C@H]3C2)cc1", "note": "[IWR-1-endo]", "MBP+ mature oligodendrocyte number": -3.56},
      {"smiles": "O=C(C=Cc1ccccc1)NC(NC(=S)Nc1ccc(Cl)cc1)C(Cl)(Cl)Cl", "note": "(stereo not drawn)", "MBP+ mature oligodendrocyte number": -0.386},
      {"smiles": "N=C(N)Nc1ccc(C(=O)Oc2ccc3cc(C(=N)N)ccc3c2)cc1", "note": "[Nafamostat Mesylate]", "MBP+ mature oligodendrocyte number": -3.03},
      {"smiles": "NC1CONC1=O", "note": "(racemic) [DL-Cycloserine]", "MBP+ mature oligodendrocyte number": 0.353},
      {"smiles": "O=C(Nc1cccnc1)N1CCC(Cc2cccc(Oc3ccc(C(F)(F)F)cn3)c2)CC1", "MBP+ mature oligodendrocyte number": 19.5},
      {"smiles": "O=C(Nc1cccnc1)N1CCC(Cc2cccc(Oc3ccc(C(F)(F)F)cn3)c2)CC1", "note": "[PF 3845 hydrate]", "MBP+ mature oligodendrocyte number": 10.1},
      {"smiles": "O=C(Nc1ccccc1Br)N[C@@H]1CCN(c2ccc(C(F)(F)F)cn2)C1", "MBP+ mature oligodendrocyte number": 1.22},
      {"smiles": "Cn1ccc2cc3c(cc21)CCN3C(=O)Nc1cccnc1", "MBP+ mature oligodendrocyte number": 0.574},
      {"smiles": "Nc1nccc(Oc2ccc(NC(=O)c3c[nH]cc(-c4ccc(F)cc4)c3=O)cc2F)c1Cl", "MBP+ mature oligodendrocyte number": 7.17},
      {"smiles": "C[C@@H](O[C@H]1OCCN(Cc2nn(P(=O)(O)O)c(=O)[nH]2)[C@H]1c1ccc(F)cc1)c1cc(C(F)(F)F)cc(C(F)(F)F)c1", "note": "[Fosaprepitant dimeglumine salt]", "MBP+ mature oligodendrocyte number": -2.44},
      {"smiles": "CN1CC(=O)N=C1NC(=O)Nc1cccc(Cl)c1", "note": "[Fenobam]", "MBP+ mature oligodendrocyte number": -0.794},
      {"smiles": "Nc1nc2c(c(=O)[nH]1)C[C@@H](CCc1ccc(C(=O)N[C@@H](CCC(=O)O)C(=O)O)cc1)CN2", "note": "[Lometrexol hydrate]", "MBP+ mature oligodendrocyte number": 0.225},
      {"smiles": "CCn1cc(-c2ccnc3[nH]c(-c4cccc(CN(C)C)c4)cc23)c(-c2ccc(NC(=O)N(C)C)cc2)n1", "MBP+ mature oligodendrocyte number": -5.93}
    ]}
  ]
}
